In all, about 5,500 compounds went through this assay and about 2,000 (36%) were called active. Not shown: some 18% with an inconclusive outcome. No stated cut-off is given here; in the data, active means normalized growth mostly below about 0.91 (no sharp cut-off); inconclusive means no clear call, values can overlap the other calls; inactive means mostly above about 0.92. The list shows a part of the results. Where a SMILES comes first, the peptide text is derived from it.
Assay: chemical genetic growth profiling, strain panel (AID 1159580);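 further: tested at 20 µM; growth read once vehicle control cultures reached saturation at 30 °C; 1 = growth at the plate median or of vehicle wells; lower values mean less growth of the strain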
Settings: growth OD

Measured: normalized growth

NCCCCC(N)C(=O)NC(Cc1ccc(O)cc1)C(=O)NC(CCCCN)C(=O)O (stereo not drawn) (H-Lys-Tyr-Lys-OH; configuration not given here)
inactive: S. cerevisiae deletion strains, locus YAL013W, strain DEP1, hits give low values 1.01 | S. cerevisiae deletion strains, locus YBR021W, strain FUR4, hits give low values 1 | S. cerevisiae deletion strains, locus YBR229C, strain ROT2, hits give low values 1.01 | S. cerevisiae deletion strains, locus YCL029C, strain bik1, hits give low values 0.983 | S. cerevisiae deletion strains, locus YDL035C, strain GPR1, hits give low values 1.01 | S. cerevisiae deletion strains, locus YDL074C, strain BRE1, hits give low values 1.06 | S. cerevisiae deletion strains, locus YDL101C, strain DUN1, hits give low values 1.02 | S. cerevisiae deletion strains, locus YDL134C, strain PPH21, hits give low values 1.01 | S. cerevisiae deletion strains, locus YDL185W, strain tfp1, hits give low values 0.971 | S. cerevisiae deletion strains, locus YDL192W, strain arf1, hits give low values 0.984 | S. cerevisiae deletion strains, locus YDR101C, strain arx1, hits give low values 1.01 | S. cerevisiae deletion strains, locus YDR150W, strain NUM1, hits give low values 0.999 | S. cerevisiae deletion strains, locus YDR162C, strain NBP2, hits give low values 1.04 | S. cerevisiae deletion strains, locus YDR318W, strain mcm21, hits give low values 0.983 | S. cerevisiae deletion strains, locus YDR388W, hits give low values 1.01 | S. cerevisiae deletion strains, locus YDR502C, strain sam2, hits give low values 1 | S. cerevisiae deletion strains, locus YEL061C, strain CIN8, hits give low values 0.996 | S. cerevisiae deletion strains, locus YER110C, hits give low values 0.987 | S. cerevisiae deletion strains, locus YER155C, strain BEM2, hits give low values 0.985 | S. cerevisiae deletion strains, locus YER167W, strain BCK2, hits give low values 0.995 | S. cerevisiae deletion strains, locus YGL078C, strain dbp3, hits give low values 0.988 | S. cerevisiae deletion strains, locus YGL086W, strain mad1, hits give low values 0.963 | S. cerevisiae deletion strains, locus YGL248W, strain PDE1, hits give low values 1.01 | S. cerevisiae deletion strains, locus YGR078C, strain PAC10, hits give low values 1.04 | S. cerevisiae deletion strains, locus YGR135W, strain pre9, hits give low values 0.999 | S. cerevisiae deletion strains, locus YGR229C, strain SMI1, hits give low values 1.05 | S. cerevisiae deletion strains, locus YGR252W, strain gcn5, hits give low values 0.958 | S. cerevisiae deletion strains, locus YHR030C, strain SLT2, hits give low values 0.996 | S. cerevisiae deletion strains, locus YHR079C, strain IRE1 (second series), hits give low values 1 | S. cerevisiae deletion strains, locus YHR094C, strain hxt1, hits give low values 0.982 | S. cerevisiae deletion strains, locus YHR129C, strain ARP1, hits give low values 1.01 | S. cerevisiae deletion strains, locus YHR200W, strain rpn10, hits give low values 0.984 | S. cerevisiae deletion strains, locus YIL066C, strain RNR3, hits give low values 1.02 | S. cerevisiae deletion strains, locus YIL073C, strain SPO22, hits give low values 0.948 | S. cerevisiae deletion strains, locus YIR030C, strain dcg1, hits give low values 0.995 | S. cerevisiae deletion strains, locus YJL095W, strain BCK1, hits give low values 1.07 | S. cerevisiae deletion strains, locus YJL134W, strain LCB3, hits give low values 0.997 | S. cerevisiae deletion strains, locus YJL168C, strain set2, hits give low values 1.02 | S. cerevisiae deletion strains, locus YJL187C, strain SWE1 (second series), hits give low values 1.01 | S. cerevisiae deletion strains, locus YJR043C, strain POL32, hits give low values 0.996 | S. cerevisiae deletion strains, locus YJR075W, strain HOC1, hits give low values 1.1 | S. cerevisiae deletion strains, locus YKL009W, strain mrt4, hits give low values 0.958 | S. cerevisiae deletion strains, locus YKL068W, hits give low values 0.987 | S. cerevisiae deletion strains, locus YKL085W, strain MDH1 (second series), hits give low values 1.04 | S. cerevisiae deletion strains, locus YKL085W, strain MDH1, hits give low values 1.04 | S. cerevisiae deletion strains, locus YKL190W, strain CNB1, hits give low values 1.01 | S. cerevisiae deletion strains, locus YKR001C, strain vps1, hits give low values 0.979 | S. cerevisiae deletion strains, locus YLR039C, strain RIC1, hits give low values 1.04 | S. cerevisiae deletion strains, locus YLR058C, strain SHM2, hits give low values 0.999 | S. cerevisiae deletion strains, locus YLR102C, strain apc9, hits give low values 1 | S. cerevisiae deletion strains, locus YLR262C, strain YPT6, hits give low values 1 | S. cerevisiae deletion strains, locus YLR268W, strain sec22, hits give low values 1.01 | S. cerevisiae deletion strains, locus YLR330W, strain CHS5, hits give low values 0.987 | S. cerevisiae deletion strains, locus YLR342W, strain FKS1 (second series), hits give low values 1.01 | S. cerevisiae deletion strains, locus YLR371W, strain rom2, hits give low values 0.983 | S. cerevisiae deletion strains, locus YLR418C, strain cdc73, hits give low values 1.04 | S. cerevisiae deletion strains, locus YML016C, strain PPZ1, hits give low values 1 | S. cerevisiae deletion strains, locus YML032C, strain rad52, hits give low values 0.976 | S. cerevisiae deletion strains, locus YML124C, strain tub3, hits give low values 0.99 | S. cerevisiae deletion strains, locus YMR078C, strain ctf18, hits give low values 0.982 | S. cerevisiae deletion strains, locus YMR223W, strain ubp8, hits give low values 0.981 | S. cerevisiae deletion strains, locus YMR263W, strain SAP30, hits give low values 1.05 | S. cerevisiae deletion strains, locus YMR307W, strain GAS1, hits give low values 1.07 | S. cerevisiae deletion strains, locus YNL067W, strain RPL9B, hits give low values 1.04 | S. cerevisiae deletion strains, locus YNL128W, strain TEP1, hits give low values 1.05 | S. cerevisiae deletion strains, locus YNL153C, strain GIM3, hits give low values 1.05 | S. cerevisiae deletion strains, locus YNL233W, strain BNI4, hits give low values 1.04 | S. cerevisiae deletion strains, locus YNL250W, strain rad50, hits give low values 0.981 | S. cerevisiae deletion strains, locus YNL271C, strain bni1, hits give low values 0.99 | S. cerevisiae deletion strains, locus YNL298W, strain CLA4, hits give low values 0.987 | S. cerevisiae deletion strains, locus YNL307C, strain MCK1, hits give low values 0.993 | S. cerevisiae deletion strains, locus YNL322C, strain KRE1, hits give low values 0.998 | S. cerevisiae deletion strains, locus YNR052C, strain pop2, hits give low values 0.99 | S. cerevisiae deletion strains, locus YOL006C, strain TOP1, hits give low values 1.06 | S. cerevisiae deletion strains, locus YOL012C, strain htz1 0.771 | S. cerevisiae deletion strains, locus YOL147C, strain pex11, hits give low values 0.995 | S. cerevisiae deletion strains, locus YOR061W, strain CKA2, hits give low values 1.01 | S. cerevisiae deletion strains, locus YOR069W, strain VPS5, hits give low values 1 | S. cerevisiae deletion strains, locus YOR136W, strain idh2, hits give low values 0.998 | S. cerevisiae deletion strains, locus YOR144C, strain elg1, hits give low values 0.989 | S. cerevisiae deletion strains, locus YOR184W, strain ser1, hits give low values 0.966 | S. cerevisiae deletion strains, locus YOR316C, strain cot1, hits give low values 0.99 | S. cerevisiae deletion strains, locus YPL055C, strain LGE1, hits give low values 1.11 | S. cerevisiae deletion strains, locus YPL241C, strain CIN2, hits give low values 1 | S. cerevisiae deletion strains, locus YPR119W, strain clb2, hits give low values 0.998 | S. cerevisiae deletion strains, locus YPR141C, strain kar3, hits give low values 1 | S. cerevisiae deletion strains, locus YPR163C, strain tif3, hits give low values 0.982 | S. cerevisiae deletion strains, locus YPR167C, strain met16, hits give low values 0.997 | S. cerevisiae deletion strains, strain wtn01, hits give low values 1.03 | S. cerevisiae strains, strain wild type, hits give low values 1.01

From PubChem BioAssay AID1159580 (chemical genetic matrix, 2015)
